Measured values taken from PubChem BioAssay (NCATS).
Results filed as inconclusive are left out. Values without a mark were called inactive. Active and inactive are the calls of the source. Calls follow the shape of the dose curve; as a rule, active = well fitted cell-killing curve with a large enough effect; inconclusive = small, poorly fitted or top-dose-only effect, or effect the other way; inactive = no such curve, though single readings can be large or run the other way.

Experiment: Quantitative highthroughput screen to assess conditional lethalithy of SEM cells grown in RPMI1640 with dialyzed fetal bovine serum (RPMI+ds) (AID 1963884); also: nearly all actives have a fitted effect of over 35% in size
Settings: SEM B-ALL cells, RPMI+dialyzed FBS, CellTiter-Glo viability, 48 h; series mostly up to 45.8 µM; viability: at the top concentration
Text: Assay Provider: Jason Cantor Ph.D.
Department of Biochemistry
University of Wisconsin-Madison, Madison, WI, USA
Chemical screening studies have identified drug sensitivities across hundreds of cancer cell lines but most putative therapeutics fail to translate. Discovery and development of drug candidates in models that more accurately reflect nutrient levels in human blood is a major challenge. Here we performed high-throughput screens in conventional versus Human Plasma-Like Medium (HPLM) to identify compounds that were "missed" when screening using the artificial culture condition. Sets of conditional anticancer compounds spanned phases of clinical development and included non-oncology drugs were assessed. […] We also traced conditional phenotypes for several chemotherapeutics to availability of HPLM-specific metabolites and confirmed others for compounds whose reported targets are encoded by nonessential genes. Our findings establish generalizable strategies for exploiting conditional lethality in HPLM to reveal therapeutic candidates and mechanisms of action in cancer cells.
Described herein are the results of each viability screens against three cell lines: NOMO1 (an acute myeloid leukemia cell line); P12-Ichikawa (a T-cell acute lymphoblastic leukemia); and SEM (a B-cell ALL). Each assay was screened using 3 different cell culture media: homemade human plasma-Like medium with 10% dialyzed fetal bovine serum (HPLM+ds); RPMI1640 with 10% untreated FBS and 5mM glucose (RPMI+s); and RPMI1640 with 10% dialyzed fetal bovine serum and 5 mM glucose (RPMI+ds).
PROTOCOL TABLE (as described by Inglese J, Shamu CE and Guy RK. 2007)
SEQUENCE No. (e.g., 1, 2, 3, etc.); […] (e.g., Cells, Incubation, Reagent, etc.); VALUE and DESCRIPTION.
1; Cells; 5 uL; white, solid bottom 1536-well Greiner assay plate.
2; Compounds; 23 nL; Kalypsis pin tool (Wako USA) equipped with a 1536-well pin head to transfer to the assay plates.
3; Incubation; 48 hours; 37C incubation.
4; Reagent; 3 uL; CellTiter Glo (Promega).
5; Incubation; 5 min, room temperature
6; Detection; Luminescence, Viewlux PerkinElmer.
NOTES (numbers refer to Sequence numbers above)
1. Briefly, 5 ul of cell reagent was dispensed using a Multidrop Combi Dispenser. The NOMO1 and SEM cells were plated at 500 cells/well and the P12-Ichikawa line at 1000 cells/well.
2. After seeding the cells, 23 nL of MIPE 4.1 library compounds (in DMSO) were added to each plate using a Kalypsys 1536 Pintool dispenser. Bortezomib at final concentration of […] and DMSO were added to each plate as positive and negative controls respectively. For each screen, MIPE 4.1 compounds were added over an eleven-point concentration range […] in 3-fold dilutions.
3. Each plate was covered with a stainless steel gasketed lid to prevent evaporation and incubated for 48 hour at 37C, 95% relative humidity, and 5% CO2.
4-5. Three microliter CellTilter-GloTM luminescent substrate mix (Promega) reagent was added to the assay plate and incubated at room temperature for 5 min.
6. The luminescence signal was measured using a ViewLux (PerkinElmer) multiplate reader with a 2 second exposure time per plate. Data for each compound were normalized as percent viability such that measurements for DMSO and the empty well controls in each plate were defined as 100% and 0%, respectively.
Potency is read from the fitted curve at half-maximal effect.

Row | Structure (SMILES) | viability | Potency
1 | CC1(C)Cc2c(-c3ccccc3)c(-c3ccc(Cl)cc3)c(CC(=O)O)n2C1 | 84.7% | –
2 | CC(C)c1cc(C(C)C)c(CC(=O)NS(=O)(=O)Oc2c(C(C)C)cccc2C(C)C)c(C(C)C)c1 | 104% | –
3 | Cn1cc(-c2ccc3nnc(C(F)(F)c4ccc5ncccc5c4)n3n2)cn1 | 79.2% | –
4 | COc1cccc2c1C(=O)c1c(O)c3c(c(O)c1C2=O)C[C@@](O)(C(=O)CO)C[C@H]3O[C@H]1C[C@H](N)[C@H](O)[C@H](C)O1 | – | 0.372 µM (active)
5 | NC(=O)OCC(COC(N)=O)c1ccccc1 | 101% | –
6 | COC(=O)C[C@](O)(CCCC(C)(C)O)C(=O)O[C@@H]1C(OC)=C[C@]23CCCN2CCc2cc4c(cc2[C@H]13)OCO4 | 104% | –
7 | COc1ccnc2[nH]cc(C(=O)C(=O)N3CCN(C(=O)c4ccccc4)C[C@@H]3C)c12 | 103% | –
8 | COc1ccc(-c2cc(=O)c3c(O)cc(O[C@@H]4O[C@H](CO[C@@H]5O[C@@H](C)[C@H](O)[C@@H](O)[C@@H]5O)[C@@H](O)[C@H](O)[C@@H]4O)cc3o2)cc1O | 89.8% | –
9 | NC(=O)c1ccc(-c2nc(-c3ccc4c(c3)OCCO4)c(-c3ccccn3)[nH]2)cc1 | 123% | –
10 | COc1cc(C(C)=O)ccc1OCCCN1CCC(c2noc3cc(F)ccc23)CC1 | 74.9% | –
11 | CN(C)c1cccc(-c2c3c(=O)n(-c4ccccc4Cl)[nH]c3cc(=O)n2C)c1 | – | 0.831 µM (active)
12 | CNC(=O)[C@H](CC1=CN=C2C=CCC=C12)NC(=O)[C@@H](CC(=O)NO)CC(C)C | 88.1% | –
13 | CN1CCN(CCOc2cc(OC3CCOCC3)c3c(Nc4c(Cl)ccc5c4OCO5)ncnc3c2)CC1 | – | 10.5 µM (active)
14 | O=c1c(-c2ccc(O)cc2)coc2cc(OC3O[C@H](CO)[C@H](O)[C@H](O)[C@H]3O)cc(O)c12 (stereo not given in full) | 104% | –
15 | CC[C@H](C=C[C@@H](C)[C@H]1CC[C@H]2[C@@H]3CC=C4C[C@@H](O)CC[C@]4(C)[C@@H]3CC[C@]12C)C(C)C | 108% [at 23.2 µM] | –
16 | CCOc1cc(CC(=O)N[C@@H](CC(C)C)c2ccccc2N2CCCCC2)ccc1C(=O)O | 107% | –
17 | NC(=O)c1cccc2[nH]c(-c3ccc([C@H]4CCCN4)cc3F)nc12 | – | 2.64 µM (active)
18 | Cc1cc2cc3c(C)cc(=O)oc3c(C)c2o1 | 102% | –
19 | CCOC(=O)N1CCN([N+]([O-])=NOc2cc(ON=[N+]([O-])N3CCN(C(=O)OCC)CC3)c([N+](=O)[O-])cc2[N+](=O)[O-])CC1 | 90.2% | –
20 | C=CC1=C(C(=O)O)N2C(=O)[C@@H](NC(=O)C(=NO)c3csc(N)n3)[C@H]2SC1 | 95.1% | –

Row | Structure (SMILES) | viability | Potency
21 | CCC1(C)CC(=O)NC1=O (stereo not given) | 71.6% | –
22 | Cc1ccccc1C(OCCN(C)C)c1ccccc1 (stereo not given) | 91.7% | –
23 | CCCn1c(=O)c2[nH]c(C34CC5CC3C[C@@H](C5)C4)nc2n(CCC)c1=O | 112% | –
24 | CCCN[C@H]1CCc2nc(N)sc2C1 | 84.5% | –
25 | CCCS(=O)c1ccc2nc(NC(=O)OC)[nH]c2c1 (stereo not given) | – | 9.35 µM (active)
26 | Cc1ccccc1-n1c(Cn2nc(-c3cccc(O)c3)c3c(N)ncnc32)nc2cccc(C)c2c1=O | 78.7% | –
27 | CC(=O)OCC(=O)[C@@]1(O)CC[C@H]2[C@@H]3CCC4=CC(=O)CC[C@]4(C)[C@@H]3C(=O)C[C@@]21C | 95.9% | –
28 | CC(C)c1onc(-c2c(Cl)cccc2Cl)c1COc1ccc(C=Cc2cccc(C(=O)O)c2)c(Cl)c1 | 84.4% | –
29 | COC(=O)C=CC(=O)OC | – | 2.64 µM (active)
30 | CN1C[C@H]2c3ccccc3Oc3ccc(Cl)cc3[C@@H]2C1 | – | 23.5 µM (active)
31 | Cn1c(=O)c2c(ncn2CC(O)CO)n(C)c1=O (stereo not given) | 111% | –
32 | Cc1ccc(S(=O)(=O)Nc2nc3ccccc3nc2Nc2ccc3nsnc3c2)cc1 | – | 4.07 µM (active)
33 | COc1cc2c(cc1OC)CC(=O)N(CCCN(C)C[C@H]1Cc3cc(OC)c(OC)cc31)CC2 | 93.9% | –
34 | CC1(C)CCC(C)(C)c2cc(NC(=O)c3ccc(C(=O)O)cc3)ccc21 | 88% | –
35 | c1cncc(CN2CCC(n3ncc4c(N5CCOCC5)nc(-c5ccc6[nH]ccc6c5)nc43)CC2)c1 | – | 14.8 µM (active)
36 | C[C@]12CC[C@@H]3c4ccc(O)cc4C[C@@H](CCCCCCCCCS(=O)CCCC(F)(F)C(F)(F)F)[C@H]3[C@H]1CC[C@H]2O (stereo not given in full) | 75% | –
37 | CC(=O)Nc1sc2c(c1-c1nc3ccccc3s1)CNC2 | – | 18.7 µM (active)
38 | O=c1c(-c2ccc(O)cc2)coc2cc(O)ccc12 | 103% | –
39 | CC(=O)Oc1ccccc1C(=O)Nc1ncc([N+](=O)[O-])s1 | 81.1% [at 92.2 µM] | –
40 | CCOC(=O)C=C[C@H](C[C@@H]1CCNC1=O)NC(=O)[C@@H](CC(=O)[C@@H](NC(=O)c1cc(C)on1)C(C)C)Cc1ccc(F)cc1 | 87.4% | –
